Measured values from publication PMC5540273 (PLoS ONE, 2017).

These molecules were tested on ABL1-phosphorylated. Settings: concentration: 1 μM, replicates: in singlicate; n = 1.
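Further: KINOMEscan kinase panel screen.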

Compound | %Inh [%]
COc1cccc(NC(=O)NCCNc2ccnc(Nc3ccc(F)cc3)n2)c1 [GSK1379879] | 0
CS(=O)(=O)c1cccc(CNc2nc(Nc3ccc4c(c3)CCC(=O)N4)ncc2C(F)(F)F)c1 | 16
c1ccc(Oc2ccc(Nc3ccnc4cc(-c5ccc(CN6CCCCC6)o5)ccc34)cc2)nc1 [GW567143] | 24
COC(=O)Nc1nc2cc(Oc3ccc(NC(=O)Nc4cccc(SC)c4)cc3)ccc2[nH]1.Cl [GW697999] | 90.1
Nc1ncc(-c2ccc3nccc(-c4ccncc4)c3c2)cc1S(=O)(=O)N1CCCCC1 [GSK1693850] | 0
Cc1ccc(-c2ccc3occ(-c4ccc(S(C)=O)cc4)c3c2)nn1 (stereo not shown) | 29
CC(C)NCC(Cc1ccccc1)NC(=O)c1cc(Br)c(-c2ccnc3[nH]ccc23)s1.Cl.Cl (stereo not shown) [GSK1383281] | 14
Cc1ccc(Nc2ccnc(Nc3ccc(C)c(F)c3)n2)cc1O.Cl [GW582868] | 47
Nc1cccc(-c2ccc3c(N)n[nH]c3c2)c1 [GSK2193613] | 37
CN1CCN(Cc2ccc(NC(=O)Nc3ccc(N(C)c4ccnc(Nc5ccc(CS(C)(=O)=O)cc5)n4)cc3)cc2)CC1.Cl [GW827654] | 94.2
Cc1ccc(NC(=O)c2ccc(Cl)c(Cl)c2)cc1-c1ccc(C(=O)Nc2ccncc2)cc1 [GSK1398460] | 4
CN(c1ccc(NC(=O)N2CCN(CCCN3CCOCC3)CC2)cc1)c1ccnc(Nc2ccc(CS(C)(=O)=O)cc2)n1.Cl [GW830899] | 60
CSc1ccc(NC2=C(c3ccc(Cl)cc3)C(=O)NC2=O)cc1 [SB-317658] | 0
O=C(Nc1n[nH]c2nc(-c3ccccc3)ccc12)C1CC1 [SB-708999] | 41
COc1cc(Nc2ccnc3cc(-c4ccncc4)ccc23)cc(OC)c1OC.Cl [GW494610] | 99.4
Cc1ccc(O)cc1Nc1ccnc2ccc(C(C)(C)C)cc12 [GW856805] | 99.6
Cc1ccc(NC(=O)c2ccnc(N3CCCCC3)c2)cc1-c1ccc(C(=O)NCC2CC2)cc1 [GW775610] | 0
Cc1cc(-c2ccnc(Nc3cccc(C#N)c3)n2)cc(C)c1O [GSK1440913] | 1
Cl.Cl.NCC(NC(=O)c1cc(-c2cccnc2)c(-c2ccnc3[nH]ccc23)s1)c1ccccc1 (stereo not shown) [GSK1323434] | 37

Compound | %Inh [%]
COc1ccc(C2=C(Nc3cccc(O)c3)C(=O)NC2=O)cc1 [SB-390766] | 0
COC(=O)Nc1nc2ccc(Oc3ccc(NC(=O)Nc4cc(C(F)(F)F)ccc4F)cc3)cc2[nH]1.Cl [GW654607] | 57
O=C(Nc1n[nH]c2nc(-c3cccc(O)c3)ccc12)C1CC1 [SB-711805] | 88
N#Cc1cnc2cc(-c3cnc(CNCCN4CCOCC4)s3)ccc2c1Nc1ccc(Oc2ccccc2)cc1 [GW664114] | 49
CN(C)CCNS(=O)(=O)c1ccc(-c2ccnc3[nH]ccc23)cc1 [GSK977620] | 0
CN(C)c1ncnc2nc[nH]c12 [SKF-31736] | 27
COc1ccc(NC(=O)c2ccoc2)cc1-c1ccc(C(=O)NCC2CC2)cc1 [GW810437] | 1
O=C(Nc1c(F)cccc1F)c1cc(C(=O)c2ccccc2F)c[nH]1 [GSK1326180] | 0
Cn1cc(-c2cnc(N)c3c(-c4ccc5c(c4)CCN5C(=O)Cc4ccccc4)csc23)cn1 [GSK2593074] | 89
O=C(O)C(F)(F)F.O=c1[nH]ccc2nc(N[C@@H]3CCNC3)nc(Nc3cc(Cl)cc(Cl)c3)c12 [GSK2188764] | 11
CN(c1ccc(NC(=O)Nc2cccc(Cl)c2)cc1)c1ccnc(N)n1.Cl [GW830707] | 0
Cn1cc(-c2ccc3c(c2)CCN3C(=O)Cc2cc(F)cc(F)c2F)c2c(N)ncnc21 [GSK2634140] | 29
CC(C)(C)c1ccc(C(=O)Nc2cn3cc(-n4ccnc4)ccc3n2)cc1 | 21
CC(C)c1nc(-c2cccc(NS(=O)(=O)c3c(F)cccc3F)c2)c(-c2ccnc(Nc3ccc(N4CCOCC4)nc3)n2)s1.Cl [GSK1723980] | 95.6
O=C1NC(=O)C(c2ccccc2Cl)=C1Nc1cccc(Cl)c1 [SB-342409] | 9
CCn1c(-c2nonc2N)nc2c(-c3ccccc3)ncc(OCCCN)c21.O=C(O)C(F)(F)F.O=C(O)C(F)(F)F [GSK260205] | 9
COc1ccc(C)c(Nc2ccnc(Nc3ccc(-c4cnc[nH]4)cc3)n2)c1.Cl [GW784041] | 97.1
CN(c1ccc(F)c(NC(=O)c2cccc(OC(C)(C)C#N)c2Cl)c1)c1ccc2nc(NC(=O)C3CC3)sc2n1 | 92.6
